40 compounds from PubChem BioAssay (NCI) can be followed below.

Each structure is given as a SMILES string. About 83,000 compounds went through this panel and 20% of them were active in at least one assay; those are over-represented in the sample as a whole.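 Cells were grown in 96-well plates and exposed to the test compound at a single concentration for 48 hours; results are reported as percent growth, with values below 10 considered active.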 The source made the active and inactive calls.

This assay deals with MDA-MB-468 breast. In words: NCI-60 one-dose screen, 48 h (100 = growth as untreated, 0 = no growth, -100 = all killed). The following applies: 10 µM unless noted.
For `O=c1ccc2nc(-c3ccccc3)nn(-c3ccccc3)c-2c1`, the growth is -81.6% (active).
As for `CCCCCC/C=N/Nc1ccc([N+](=O)[O-])cn1`, the growth is 108% (inactive).
Consider `COc1cc(N2C(=O)[C@H](O)C2c2ccc(SC)cc2)cc(OC)c1OC` (stereo not given in full), for which the growth was 3.3% (active).
Consider `CN(C)CCCn1c2c(c3cc(-c4ccco4)ccc3c1=O)C(=O)c1ccccc1-2`, for which the growth is 40.2% (inactive).
As for `O=C(Nc1cc(=O)[nH]c(=O)[nH]1)C(Cl)Cl`, the figure is 98.5% (inactive); as for `COc1cccc2c1C(=O)c1c(O)c3c(c(O)c1C2=O)C[C@](O)(C(=O)CO)C[C@H]3O[C@@H]1C[C@@H](NC(=O)CCCN(C)C2(c3ccc(F)cc3)CC3CCC2C3)[C@H](O)[C@@H](C)O1` (stereo not given in full), -82.4% (active); as for `Clc1ccc(/C=C/c2nc(N3CCOCC3)c3nc(Cl)c(Cl)cc3n2)cc1`, 102% (inactive).
The same measure for `S=C(Cc1ccc2c(c1)CCCC2)N1CCOCC1`: 105% (inactive); for `CN1CCN(Cc2ccc(NC(=O)c3[nH]ncc3Nc3ccnc4ccnn34)cc2)CC1`: 65.6% (inactive).
Turning to `COc1cc(C2CC(c3ccc(Cl)cc3)=NN2C=O)ccc1Oc1ccnc2cc(Cl)ccc12` (stereo not given), the growth is 39.7% (inactive).
The same measure for `Nc1n[nH]c2cc(F)c([C@@H]3Nc4ccc5[nH]ncc5c4[C@H]4C5CCC(C5)[C@@H]34)cc12` (stereo not given in full): -11.7% (active).
Take `CCN1C(=O)N(CC)C2C1NN=c1s/c(=C\c3ccc([N+](=O)[O-])cc3)c(=O)n12` (stereo not given): the growth was 7.94% (active).
Turning to `Cc1nn(CC(=O)O)c2c1C(=O)CC(C)(C)C2`, the growth is 106% (inactive).
For the compound `CN1CCN(CCCOc2ccc3nc(Nc4ccc(F)c(F)c4)ccc3c2)CC1`, the growth is 9.52% (active).
For the compound `CC[C@H](C)[C@@H](C(=O)OC)n1cc(CNC(=O)[C@@H](Cc2ccccc2)NC(=O)OCc2ccccc2)nn1`, the growth is 99% (inactive).
With `FC(F)(F)c1cccc(Nc2nc3ccccc3nc2Nc2cccc(C(F)(F)F)c2)c1`, the growth was -12.9% (active).
With `CC(=O)c1c(C)[nH]c(-c2nc3ccc(N4CCN(C)CC4)cc3[nH]2)c1-c1ccc(N(C)C)cc1`, the growth was 21% (inactive).
With `COc1cc(C2CC(c3cccc(Nc4ccncc4)c3)=NN2c2cc(Cl)cc(Cl)c2)cc(OC)c1OC` (stereo not given), the growth is -11.9% (active).
Consider `Fc1ccc2nc(-c3cnn4cccnc34)sc2c1`, for which the growth is -2.57% (active).
As for `S=C(SSC(=S)N(c1ccccc1)c1ccccc1)N(c1ccccc1)c1ccccc1`, the figure is 107% (inactive); as for `CCOC(=O)CC(=O)c1c(C)cc(C)cc1C`, 98.6% (inactive); as for `O=C(Cn1cc(COc2ncnc3c2cnn3-c2ccccc2)nn1)Nc1cccc2ccccc12`, 86.5% (inactive).
The same measure for `C[N+]1(CC2CO2)CCCCCC1` (stereo not given): 103% (inactive); for `N#Cc1c(Nc2ccc(F)cc2)n[nH]c1-c1cccs1`: 98.4% (inactive); for `COC(=O)c1ccc(NC2=C(Cl)C(=O)C(C)=C(C)C2=O)cc1`: -45.9% (active).
For the compound `C=C1C(=O)O[C@H]2[C@H]1CC/C(Cn1cc(-c3ccccc3C(F)(F)F)nn1)=C\CC[C@@]1(C)O[C@@H]21`, the growth was -56.1% (active).
In the case of `Cn1c(=O)[nH]c(=O)c2nc(CCC(=O)NCCC(=O)O)c(=O)[nH]c21`, the growth is 102% (inactive).
As for `CCOC(=O)CC(=O)CSC1=NC2C(NN1)N(C)C(=O)N2C` (stereo not given), the growth is 12.2% (inactive).
`COc1ccc(Oc2[nH]n(C3=Nc4ccccc4Sc4ccccc43)c(=O)c2C#N)cc1`: the growth was 98.5% (inactive).
Regarding `Fc1ccc(CNc2c3ccccc3nc3ccccc23)c(F)c1`, the growth was -4.03% (active).
For `O=C(O)CNS(=O)(=O)c1ccc(OCCOc2ccc(S(=O)(=O)NCC(=O)O)cc2)cc1`, the growth was 97.7% (inactive).
The same measure for `Cc1cc([C@@H](C)Nc2ccccc2C(=O)O)c2nc(N3CCOCC3)cc(=O)n2c1`: 9.76% (active).
For the compound `COc1ccc(C(O)c2ccccc2)cc1` (stereo not given), the growth is 3.29% (active).
Consider `Cc1cccc(NC(=O)c2sc3nc4c(cc3c2N)C(=O)CCC4)c1`, for which the growth is 33.1% (inactive).
Turning to `N#Cc1cnc2ccc(-c3cnc4n[nH]nc4c3)cc2c1N1CCc2cc(F)c(Cl)cc21`, the growth is -13.9% (active).
As to `CC1=CC(C)=Nc2ccc(Cl)cc2N1`, the growth was 109% (inactive).
Consider `CCOC(=O)/C=C1/SC(=Nc2ccc(C#N)cc2)N(Cc2ccco2)C1=O`, for which the growth is 27.5% (inactive).
As for `N=C(N)c1ccc(-c2ccc(-c3cncc4ccccc34)s2)s1`, the growth is -72% (active).
`Nc1ncc(-c2ccc3ncnc(NCc4ccccc4)c3c2)cn1`: the growth is -11.7% (active).
For `COc1cc2c(cc1OC)C(CC1(O)CCCCC1)N(S(=O)(=O)c1ccc(C)cc1)CC2` (stereo not given), the growth is 44.4% [100 µM] (inactive).
